In all, about 310,000 compounds went through this assay and about 14,000 (4.5%) showed an effect of 50% or more. Effects have a minus sign here. The sample holds strong results, similar compounds and a random draw of the others, so the mix is not that of the screen.
target: human ether-à-go-go-related gene (hERG) potassium channel (human, UniProt Q12809); assay: primary screen, population patch clamp on CHO cells stably expressing hERG; higher = less effect of the substance
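Note: peak tail current of the secondary pulse compared with the same well before compound.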

human ether-à-go-go-related gene (hERG) potassium channel, sequence (Q12809 whole entry, looked up): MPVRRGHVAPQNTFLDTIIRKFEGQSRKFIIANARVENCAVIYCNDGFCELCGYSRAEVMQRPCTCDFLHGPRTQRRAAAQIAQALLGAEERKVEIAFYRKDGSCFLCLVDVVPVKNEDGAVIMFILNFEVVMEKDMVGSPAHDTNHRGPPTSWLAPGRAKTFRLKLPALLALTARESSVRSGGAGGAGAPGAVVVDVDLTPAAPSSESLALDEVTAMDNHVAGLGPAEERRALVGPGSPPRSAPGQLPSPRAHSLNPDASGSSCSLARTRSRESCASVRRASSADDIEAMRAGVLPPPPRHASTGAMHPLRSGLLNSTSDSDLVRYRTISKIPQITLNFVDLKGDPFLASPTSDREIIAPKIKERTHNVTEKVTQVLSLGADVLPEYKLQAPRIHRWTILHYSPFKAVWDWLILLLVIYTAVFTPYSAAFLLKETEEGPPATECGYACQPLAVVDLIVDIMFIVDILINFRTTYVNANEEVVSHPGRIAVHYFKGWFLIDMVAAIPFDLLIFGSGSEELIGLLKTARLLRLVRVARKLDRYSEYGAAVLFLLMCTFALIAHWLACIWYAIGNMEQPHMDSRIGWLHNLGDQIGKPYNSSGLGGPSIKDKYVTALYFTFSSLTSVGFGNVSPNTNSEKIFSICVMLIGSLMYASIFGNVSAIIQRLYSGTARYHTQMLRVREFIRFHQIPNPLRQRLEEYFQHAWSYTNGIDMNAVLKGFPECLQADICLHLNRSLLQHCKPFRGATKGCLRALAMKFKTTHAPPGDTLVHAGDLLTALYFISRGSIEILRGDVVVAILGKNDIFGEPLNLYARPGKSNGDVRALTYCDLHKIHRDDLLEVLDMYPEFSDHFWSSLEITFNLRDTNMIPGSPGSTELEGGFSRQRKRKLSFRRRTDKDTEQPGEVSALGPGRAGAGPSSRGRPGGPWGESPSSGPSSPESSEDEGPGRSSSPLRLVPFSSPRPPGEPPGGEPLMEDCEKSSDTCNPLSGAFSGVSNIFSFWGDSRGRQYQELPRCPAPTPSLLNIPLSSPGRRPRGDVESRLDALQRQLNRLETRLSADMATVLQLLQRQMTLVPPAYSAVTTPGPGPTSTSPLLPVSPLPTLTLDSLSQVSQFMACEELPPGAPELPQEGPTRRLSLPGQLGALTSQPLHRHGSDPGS

Row | Compound | hERG current change (%, negative = inhibition) at 10uM
1 | O=C(OCC(=O)N1CCN(C(=O)c2ccco2)CC1)c1cc(-c2ccccc2)nc2ccccc12 | -60.3%
2 | CCn1c(SCC(=O)Nc2cc(C)nn2-c2ccccc2)nnc1-c1cccs1 | -12.9%
3 | CCOC(=O)c1c(C)[nH]c(C)c1S(=O)(=O)NCC1CCN(Cc2cccc(Cl)c2)CC1 | -20.5%
4 | Cc1ccc(OCc2cc(C(=O)N3CCCCCCC3)no2)cc1C | 3.22%
5 | Cc1cc(C)c(S(=O)(=O)N2CCN(c3ccccc3)CC2)c(C)c1 | 16.5%
6 | COc1ccccc1OCCC(=O)OCC(=O)Nc1cc(S(=O)(=O)N(C)C)ccc1Cl | -6.26%
7 | CCOC(=O)C1=NN(c2ccc(Cl)cc2)C(c2ccccc2)CC1=O (centres unmarked) | -5.12%
8 | CCOc1ccc(NC(=O)CN2CCN(CC(=O)Nc3ccc4c(c3)OCO4)CC2)cc1 | -76.1%
9 | CCn1c(=O)c(C(=O)NCc2cccnc2)c(O)c2ccccc21 | -56.4%
10 | Cc1nc2ccccc2c(=O)n1-c1ccc(NS(=O)(=O)c2cc(F)ccc2F)cc1 | -11.7%
11 | CC(C)c1ccc(NC(=O)CSc2nc(=O)n(CCN3CCOCC3)c3c2CCC3)cc1 | -41.5%
12 | O=C(NC1=NCCS1)c1ccc(Cl)c(S(=O)(=O)N2CCCCC2)c1 | -2.52%
13 | COc1ccc(CC(=O)N2CCN=C2SCc2cccc([N+](=O)[O-])c2)cc1 | -5.33%
14 | CC1(C)CC(NC(=S)NCc2ccco2)CC(C)(C)N1 | 18.9%
15 | CCc1ccccc1NC(=O)CN1CCN(C(=O)COc2ccccc2C#N)CC1 | -34.6%
16 | Cc1nnc(SCC(=O)N2CCN(S(=O)(=O)c3ccc(Cl)cc3)CC2)n(N)c1=O | -19%
17 | Cc1cc(NC(=O)C2CC=CCC2C(=O)O)no1 (centres unmarked) | -1.9%
18 | O=C(Nc1cccc(-c2cscn2)c1)C1CCN(Cc2ccc(CO)o2)CC1 | -3.02%
19 | Cc1ccc(C(=O)NC(C)(COc2nonc2C)COc2nonc2C)cc1 | -40%
20 | COc1ccc(CN2C(=O)[C@H]3Cc4c([nH]c5ccccc45)C(C)(C)N3C2=O)cc1 | 7%
21 | COc1ccc(S(=O)(=O)N2CCC(C(=O)NCc3ccco3)CC2)cc1C | 8.26%
22 | CCS(=O)(=O)N1CCCC(C(=O)NCCN2CCC(Cc3ccccc3)CC2)C1 (centres unmarked) | -59.1%
23 | O=C(O)CC1S/C(=N\N=C2\C(=O)Nc3ccccc32)N(c2ccc(O)cc2)C1=O (centres unmarked) | -53.7%

Row | Compound | hERG current change (%, negative = inhibition) at 10uM
24 | O=C(Nc1cc(S(=O)(=O)N2CCCCC2)ccc1N1CCCCC1)c1ccncc1 | -52.4%
25 | CCN(C(=O)COC(=O)c1c(C)nsc1NC)c1ccccc1 | -11.9%
26 | CCOc1ccc(N2C(=O)/C(=C/c3cccs3)N(CC(=O)OC)C2=S)cc1 | -28%
27 | COc1ccc(-c2nc3c(Br)c(N)c(Br)cc3o2)cc1 | 7.14%
28 | CCc1ccc(-c2csc(NC(=O)c3cccnc3)n2)cc1 | -3.93%
29 | O=C(CSc1nnc(CNC(=O)c2ccco2)o1)Nc1ccc(OC(F)(F)F)cc1 | -52.6%
30 | Clc1cccc(Cl)c1CSc1nnc(CN2CCOCC2)n1-c1ccccc1 | -28.9%
31 | Cc1ccc(-c2noc(CCC(=O)NCC3CCCO3)n2)cc1 (centres unmarked) | 2%
32 | CCOc1ccc(S(=O)(=O)N2CCC(C(=O)NCc3ccccc3CN3CCCC3)CC2)cc1 | -64.3%
33 | Cn1nnnc1SCC(=O)Nc1nn(-c2ccccc2)nc1C(N)=O | -13.8%
34 | CCOC(=O)Nc1cccc(NC(=O)c2ccccc2F)c1 | 7.84%
35 | CC(C)(C)c1csc(NC(=O)c2ccccc2O)n1 | -0.0514%
36 | OCCOCCn1c(CCNc2nc(-c3ccc(F)cc3)cs2)nc2cc(C(F)(F)F)ccc21 | -61.1%
37 | CCOCCCN=Cc1c(O)n(Cc2ccccc2)c(=O)[nH]c1=O | -4.85%
38 | CCOC(=O)C(C(=O)OCC)C(C)(C)/C(C)=N\Nc1ccc([N+](=O)[O-])cc1[N+](=O)[O-] | -40.8%
39 | Cc1cccc(NC(=O)CSc2nc3nc(C)cc(C)n3n2)c1 | -32.6%
40 | CCN(CC(=O)NCc1ccc(F)cc1)C(=O)Cc1ccc(OC)cc1 | -63.5%
41 | NC(=O)CSc1nc2c(sc3ccccc32)c(=O)n1CCCC(=O)NCC1CCCO1 (centres unmarked) | -16.8%
42 | CC(O)c1nc2cc([N+](=O)[O-])ccc2n1Cc1ccccc1 (centres unmarked) | 1.79%
43 | COc1ccc(Cc2nc3ccc(C(=O)N4CCCCC4CCO)cc3o2)cc1 (centres unmarked) | 4.93%
44 | O=C(NCCC(NS(=O)(=O)OCC(Cl)(Cl)Cl)c1ccccc1)C(F)(F)F (centres unmarked) | -16.4%
45 | O=C(NNC(=O)c1ccco1)c1cccc(Br)c1 | 0.684%
46 | NS(=O)(=O)c1cccc(NC(=O)COC(=O)CNC(=O)c2ccc(-c3ccccc3)cc2)c1 | 5.77%

Row | Compound | hERG current change (%, negative = inhibition) at 10uM
47 | COc1ccc(OC)c2sc(N(CCCN(C)C)C(=O)c3ccc(S(=O)(=O)N4CCc5ccccc5C4)cc3)nc12.Cl | -8.54%
48 | CCOc1ccc(CN2CCN(Cc3[nH]c4ccccc4c3C)CC2CCO)cc1 (centres unmarked) | -75.8%
49 | Cc1sc2nc(COC(=O)c3cccc(OC(F)F)c3)[nH]c(=O)c2c1C | 0.0335%
50 | O=C1CC(N2CCC(n3c(=O)[nH]c4ccccc43)CC2)C(=O)N1c1ccc(F)cc1 (centres unmarked) | -7.5%
51 | CCCC(c1nnnn1CS(=O)(=O)c1ccc(C)cc1)N1CCN(C2CCCC2)CC1.Cl (centres unmarked) | -37.5%
52 | Cc1cc(C)n(CC(O)COCc2ccco2)n1 (centres unmarked) | -3.37%
53 | COC(=O)c1cc(S(=O)(=O)NCc2ccc3c(c2)OCO3)cn1C | -0.484%
54 | COc1ccccc1/C=C1\SC(=S)N(NS(=O)(=O)c2ccccc2)C1=O | 8.33%
55 | CCOC(=O)C1CCN(C/C=C/c2ccccc2)CC1 | -28.2%
56 | CC(C)=NNC(=O)c1c(O)c2ccccc2[nH]c1=O | -20%
57 | Cc1ccc(S(=O)(=O)Nc2c(C)nn(C)c2C)cc1 | -4.07%
58 | O=[N+]([O-])c1ccc(OCCCCCN2CCOCC2)cc1 | -58.6%
59 | Cc1ccc2c(c1)C(c1ccccc1)N(C(=O)c1c(F)cccc1Cl)CC(=O)N2 (centres unmarked) | -22.3%
60 | Cc1cc(C)c(NC(=O)Cn2nnc(C(=O)NCc3cccs3)c2N)c(C)c1 | 20%
61 | O=C(CCN1C(=O)c2ccncc2C1=O)NCc1ccc(Cl)cc1 | -51.9%
62 | COc1ccc2c(c1)c(C(C)=O)c(C)n2CCc1ccc(OC)c(OC)c1 | -6.52%
63 | CC(=O)Nc1ccc(NC(=O)C2CCN(C(=O)C3CC(=O)N(c4ccc(C)cc4)C3)CC2)cc1 (centres unmarked) | 12.4%
64 | CC(C)(C)NS(=O)(=O)c1cc(C(=O)O)ccc1Cl | 4.6%
65 | CN(Cc1ccco1)S(=O)(=O)c1ccc(CN2C(=O)c3cccnc3C2=O)s1 | -63.4%
66 | Clc1ccc(Cn2cccc2C2=NCCO2)cc1 | 4.69%
67 | CC1CCN(C(=O)COc2ccc3ccccc3c2Br)CC1 | 11.8%
68 | O=C(NC(=S)Nc1ccc(S(=O)(=O)N2CCCC2)cc1)C1CC1 | -29.8%
69 | CCOC(=O)N1CCN(C(=O)c2csc3c2CCCCC3)CC1 | 8.08%

Row | Compound | hERG current change (%, negative = inhibition) at 10uM
70 | CCOc1ccc2nc(NC(=O)CSc3nnc(-c4ccncc4)n3CC3CCCO3)sc2c1 (centres unmarked) | 3.71%
71 | COCCSc1ccccc1C(=O)Nc1cc([N+](=O)[O-])ccc1OC | -28.8%
72 | CC(C)[C@H]1CN(C)CCN1Cc1cn(C)nc1-c1cccc(Cl)c1 | -27%
73 | COCCNc1oc(-c2ccco2)nc1S(=O)(=O)c1ccccc1 | 2.69%
74 | Cn1ncc(Cl)c1C(=O)N1CCN(c2cccc(Cl)c2)CC1 | -8.7%
75 | CCOC(=O)N1CCN(C(=O)CN(c2cc(Cl)ccc2OC)S(=O)(=O)c2ccccc2)CC1 | -19.4%
76 | OCc1ccccc1OCCCOc1cccc2cccnc12 | -3.4%
77 | O=C(CN1CCN(Cc2ccccc2)CC1)c1ccccc1 | 1.35%
78 | COCOc1cc(O)c(C(=O)/C=C/c2ccccc2)c(OCOC)c1 | 4.67%
79 | Cc1cc(NC(=O)CSc2[nH]c(=O)cc(C(F)(F)F)c2C#N)no1 | -2.45%
80 | O=C(Cc1ccc([N+](=O)[O-])cc1)c1ccc(O)cc1O | -40.4%
81 | O=NN(CCc1ccncc1)c1ccc(OCc2ccccc2)cc1 | -65.2%
82 | CN(Cc1ccccc1)C(=O)c1ccc(Cl)c([N+](=O)[O-])c1 | -53.5%
83 | c1cncc(-c2nc(NCC3CCCO3)c3ccccc3n2)c1 (centres unmarked) | 7.02%
84 | CCN(CC)c1ccc(NC(=O)c2cccnc2)c(C)c1 | 26.9%
85 | COc1ccc(CCn2c(=N)c(C(=O)NCC3CCCO3)cc3c(=O)n4cccc(C)c4nc32)cc1 (centres unmarked) | -79.7%
86 | O=C(c1cc(COc2cccc(C(F)(F)F)c2)on1)N1CCC(Oc2cccnc2)CC1 | -64.1%
87 | COCCCNC(=O)c1cn(Cc2c(F)cccc2Cl)nn1 | -3.65%
88 | Cc1ncoc1C(=O)NC1CC(C)(C)Cc2c1cnn2-c1ccc(F)cc1 (centres unmarked) | -20.7%
89 | COc1cc(CNc2cccc(C(=O)O)c2)cc(Br)c1OCC(=O)NC(C)(C)C | 2.52%
